High-throughput results (PubChem BioAssay)
GLP-1R agonist: activates the human GLP-1 receptor. P43220. HEK293 GLP-1R CRE-luciferase, luminescence, 4-6 h; cells express a hypersensitive GLP-1R form. Potency, µM (doses to about 45.6 µM), usual class: activators. actives 0.007% (n = 380,000). AID 624172
Target sequence (P43220 whole entry, looked up): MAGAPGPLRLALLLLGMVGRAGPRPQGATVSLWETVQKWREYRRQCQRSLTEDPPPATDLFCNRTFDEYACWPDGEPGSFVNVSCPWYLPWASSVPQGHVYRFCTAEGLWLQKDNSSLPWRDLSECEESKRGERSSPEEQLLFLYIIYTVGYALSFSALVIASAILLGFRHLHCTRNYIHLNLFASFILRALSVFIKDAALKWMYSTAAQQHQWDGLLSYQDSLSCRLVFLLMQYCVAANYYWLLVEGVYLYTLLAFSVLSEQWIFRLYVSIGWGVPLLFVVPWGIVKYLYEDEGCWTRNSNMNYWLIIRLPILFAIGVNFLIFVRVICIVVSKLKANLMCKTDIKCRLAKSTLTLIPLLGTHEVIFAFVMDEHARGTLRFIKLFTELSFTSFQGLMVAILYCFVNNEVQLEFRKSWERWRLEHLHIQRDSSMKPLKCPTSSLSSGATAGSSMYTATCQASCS
GLP1R cytotox: cytotoxicity in counter-screen for GLP-1R inverse agonists | HEK293 cAMP-luciferase reporter cells, luminescence, 24 h | Potency, µM (series often up to 38.3 µM), most hits filed as inhibitors | actives 0.13% (n = 410,000) | AID 624418;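 also: loss of luciferase light is scored as toxicity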
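1536-well qHTS counterscreen of the MLSMR; 200 cells/uL, 12 h pre-incubation, 23 nL cpd, 24 h at 37 deg C 5% CO2, luciferase detection reagent, 12 min RT, luminescence. Inhibition = undesired.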
BRCA1 expr act: increases BRCA1 expression | Potency, µM (top dose mostly 46.1 µM), hits mostly activators | MCF7-BRCA1-FFLuc reporter, luminescence, 48 h; response scale: scaled: vehicle 0%, 10 µM genistein 100% | actives 1.1% (n = 380,000) | AID 624202; also: nearly all actives have a fitted effect of over 80% in size
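Luminescence from a BRCA1-driven firefly luciferase in MCF7 cells was the read-out, taken 15 min after substrate addition following 48 h compound exposure at 37 °C. Data were normalized to a 10 microM genistein control and DMSO vehicle.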
GLP1R inv ag: GLP-1 receptor (human) inverse agonism; actives 1.6% (n = 410,000); Potency, µM (doses to about 38.3 µM), most hits filed as inhibitors; HEK293 GLP-1R CRE-luciferase, luminescence, 24 h; GLP-1R form is constitutively active; also: nearly all actives have a fitted effect of over 55% in size
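Cells are plated, allowed 12 hours at 37 deg C, then treated with compounds for 24 hr before luciferase detection reagent is added and luminescence is read after 12 min at room temperature. The HEK293 line carries constitutively active GLP-1R with a cAMP-responsive reporter.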
Integrin act MD: integrin-mediated muscular dystrophy alleviation activation; alpha7betagal myoblasts, beta-gal FDG fluorescence, 48 h; Potency, µM (top dose mostly 38.3 µM), hits mostly activators; actives 0.064% (n = 350,000); AID 624291; also: nearly all actives have a fitted effect of over 60% in size
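alpha7betagal+/- myoblasts (passage 13, 250/well) treated 48 h at 37C with compounds at 1:260 dilution of DMSO stock. Lysed, then beta-galactosidase activity read as FDG fluorescence (ex 480/em 540) after 30 min, with pre-read for autofluorescence.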
Large screens that a line does not name were inactive. Most compounds without a hit are left out; they make up all but 2.7% or so of the library. Calls follow the shape of the dose curve; as a rule, active = well fitted curve in the direction sought with a large enough effect; inconclusive = small, poorly fitted or top-dose-only effect, or another doubt; inactive = no such curve, though single readings can be large; an effect the other way counts as inactive or inconclusive.

COc1ccccc1N1CCN(C(=O)c2ccc3c(=O)n4c(nc3c2)CCCCC4)CC1	none
OC(CN1CCCC1)Cn1ccc2ccccc21 (configuration not stated)	none
N/C(=N\OC(=O)COc1ccc2ccccc2c1Br)c1ccccn1	BRCA1 expr act 10µM, GLP1R inv ag inconclusive
COc1ccc(-c2nc(C)c(CCNC(=O)c3ccco3)s2)cc1	BRCA1 expr act inconclusive (no result: Integrin act MD)
COc1ccccc1CNS(=O)(=O)c1ccc2c(c1)CC(C)N2C(C)=O (configuration not stated)	none (no result: GLP-1R agonist, BRCA1 expr act, Integrin act MD)
CC(=O)c1ccc(NC(=O)Nc2cccc3ccccc23)cc1	BRCA1 expr act 4µM
CCCC1=Nc2cc(C(=O)NCCOC)ccc2Sc2ccccc21	GLP1R cytotox inconclusive, GLP1R inv ag 2.24µM (no result: GLP-1R agonist, BRCA1 expr act, Integrin act MD)
Clc1ccc(COn2nnc3ccccc32)c(Cl)c1	BRCA1 expr act 5.6µM, GLP1R inv ag inconclusive, Integrin act MD inconclusive
COc1ccc2c(c1)CC/C(=C\Nc1ccc3c(c1)OCO3)C2=O	BRCA1 expr act 3.16µM
NC(=O)c1cccc(-c2cnc(N)c(C(=O)c3cccnc3)n2)c1	GLP1R inv ag 3.5µM
CC(=O)C1=C(c2ccc(Cl)c(Cl)c2)N(C(C)=O)n2c(C)nnc2S1	GLP1R inv ag 11.2µM (no result: GLP-1R agonist, BRCA1 expr act, Integrin act MD)
O=Cc1cn(CC(=O)Nc2ccc3c(c2)OCO3)c2ccccc12	GLP1R inv ag inconclusive
CCc1ccc2c(CN3CCN(Cc4ccccc4)CC3)cc(=O)oc2c1	GLP1R inv ag 8.9µM
O=C(Nc1ccc2c(c1)OCO2)c1cc(C2CCCCN2C(=O)CCCc2ccccc2)on1 (configuration not stated)	GLP1R inv ag 8.91µM (no result: Integrin act MD)
N#Cc1ccc(NC(=O)COCc2cc(-c3ccco3)on2)cc1	none (no result: GLP-1R agonist, BRCA1 expr act, Integrin act MD)
COc1ccc(CCN(C)CC(O)COc2c(C)ccc(C)c2C)cc1OC (configuration not stated)	GLP1R inv ag inconclusive
CCOc1c(O)ccc(/C=C2\SC(=S)NC2=O)c1[N+](=O)[O-]	GLP1R cytotox inconclusive, BRCA1 expr act 11µM, Integrin act MD inconclusive
O=[N+]([O-])c1cccc(C=NN2CCCCCC2)c1	BRCA1 expr act 12.6µM
Nc1ccc(-c2nc3ccc([N+](=O)[O-])cc3[nH]2)cc1	BRCA1 expr act 2µM
COc1ccc(N2CCN(CC(O)COc3ccc(C(C)C)c(C)c3)CC2)cc1 (configuration not stated)	GLP1R cytotox inconclusive, GLP1R inv ag 12.6µM (no result: GLP-1R agonist, BRCA1 expr act, Integrin act MD)
CCCSc1nc(-c2ccc(OC)cc2)cc(-c2ccccc2OC)c1C#N	none (no result: GLP-1R agonist, BRCA1 expr act, Integrin act MD)
Cc1cc(C)c(Cn2c3ccccc3c3cnn(CC(=O)N4CCCCCC4)c(=O)c32)c(C)c1	none (no result: GLP-1R agonist, BRCA1 expr act, Integrin act MD)
O=[N+]([O-])c1cccc(/C=N/N2CCN(Cc3ccccc3)CC2)c1	BRCA1 expr act 12.6µM
O=C(CN1CCN(C(c2ccccc2)c2ccccc2)CC1)N1N=CCC1c1ccccc1 (configuration not stated)	GLP1R inv ag 11µM
Cc1cc(NC(=O)c2cccc(Br)c2)n[nH]1	BRCA1 expr act 11.2µM
CCn1cc2nc(SCc3cc(C)ccc3C)n(Cc3ccc(C)cc3)c(=O)c2n1	none (no result: GLP-1R agonist, Integrin act MD)
CC1CCCN(c2ncnc3c2nc2n3CCCCC2)C1 (configuration not stated)	BRCA1 expr act 11.2µM (no result: Integrin act MD)
CC1CN(c2ccc([N+](=O)[O-])c(NCCOc3ccc(Cl)cc3)c2)CC(C)N1 (configuration not stated)	GLP1R inv ag 10µM
Cc1ccc(NC(=S)NC(NC(=O)c2ccco2)C(Cl)(Cl)Cl)cc1 (configuration not stated)	GLP1R inv ag inconclusive
Cc1cccc(N2CCN(S(=O)(=O)c3cc(-c4cc(C)no4)ccc3C)CC2C)c1 (configuration not stated)	GLP1R inv ag 4µM
CCOC(=O)c1ccc(CNCc2ccccc2)cc1	BRCA1 expr act 11µM
Cc1ccccc1-c1csc(N)n1	none
CN(C)c1ccc(/C=C/c2ccc3cc(N)ccc3n2)cc1	none (no result: GLP-1R agonist, GLP1R cytotox, GLP1R inv ag, Integrin act MD)
Cc1ccc(C(=O)O/N=C(\N)c2ccccn2)cc1	GLP1R cytotox inconclusive, GLP1R inv ag 2.5µM
COC(=O)N/N=C/c1cn(CC(C)COc2ccccc2)c2ccccc12 (configuration not stated)	GLP1R inv ag 10µM
c1ccc(CN=C2NN=C(c3cc4ccccc4o3)CS2)cc1	none
CCOc1ccc(OCC)c(S(=O)(=O)NCCOC23CC4CC(CC(C4)C2)C3)c1	GLP1R inv ag 4µM
O=C(C1CCN(Cc2ccccc2O)CC1)N1CCN(Cc2ccc3c(c2)OCO3)CC1	GLP1R inv ag inconclusive
FC(F)(F)c1ccc(C2[C@H]3CN(Cc4cccnc4)[C@H](c4ccccc4)C34CC2(c2cccnc2)C4)cc1 (some centres not stated)	GLP1R cytotox inconclusive, GLP1R inv ag 11µM
Cc1[nH]n(-c2ccccc2)c(=O)c1/C=N/N1C(=O)c2cccc3cccc(c23)C1=O	GLP1R cytotox inconclusive, GLP1R inv ag 12.6µM
OC(COCC(F)(F)C(F)(F)C(F)(F)C(F)F)Cn1c2ccc(Cl)cc2c2cc(Cl)ccc21 (configuration not stated)	GLP1R cytotox inconclusive, GLP1R inv ag 1.8µM
Cc1nnc(SCc2cccc3ccccc23)s1	BRCA1 expr act 1.26µM
CCCCCCCCN1C(=O)[C@H](CC(=O)NCc2ccccc2)C[C@@]2(C(=O)OCC)CCCC=C12	GLP1R inv ag inconclusive (no result: Integrin act MD)
COc1cccc(N2CCN(C(=O)c3c(C)oc4ncnc(N5CCCCC5)c34)CC2)c1	none (no result: GLP-1R agonist, Integrin act MD)
Cc1ccc(N2C(=O)N(CC(=O)Nc3ccc(C)c(C)c3)C(=O)C2C)cc1 (configuration not stated)	GLP1R inv ag 10µM
CCOC(=O)c1nc(Nc2ccc(C(=O)OCC(C)C)cc2)c2ccccc2n1	none (no result: GLP-1R agonist, BRCA1 expr act, Integrin act MD)
Cc1ccccc1Nc1nnc(-c2ccc(C)c(S(=O)(=O)N3CCCCC3)c2)c2ccccc12	GLP1R inv ag 3.2µM (no result: GLP-1R agonist, BRCA1 expr act, Integrin act MD)
